The record followed here is PubChem BioAssay (Tox21).

Assay [1] in a line: qHTS assay to identify small molecule antagonists of the thyroid receptor (TR) signaling pathway - cell viability counter screen (AID 743064). Also: nearly all actives have a fitted effect of over 50% in size. Also: potency is read from the fitted curve at half-maximal effect. In outline:
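In rat pituitary GH3.TRE-Luc reporter cells co-exposed to compound and 1 nM T3 for 23.5 h, cytotoxicity was assessed with CellTiter-Fluor in the same wells, read by fluorescence.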

Assay [2] can be described thus: qHTS assay to identify small molecule antagonists of the thyroid receptor (TR) signaling pathway (AID 743065). Also: nearly all actives have a fitted effect of over 55% in size. Also: potency is read from the fitted curve at half-maximal effect. In outline:
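GH3.TRE-Luc rat pituitary cells carrying two TR response elements driving luciferase were plated for 4 h, given compound plus 1 nM T3 (final), and incubated 23.5 h at 37 C. ONE-Glo luminescence measured reporter inhibition; CellTiter-Fluor fluorescence tracked cytotoxicity.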

Assay [3] relates to thyroid hormone receptor (rat, GH3 cells). As to the kind of experiment: qHTS assay to identify small molecule agonists of the thyroid receptor (TR) signaling pathway (AID 743066; calls by dose curve).
For assay [4], the target named is Estrogen receptor (Homo sapiens) (UniProt P03372). As to the kind of experiment: qHTS assay to identify small molecule antagonists of the estrogen receptor alpha (ER-alpha) signaling pathway (AID 743069; active = well fitted curve in the direction sought with a large enough effect in the signal ratio in the repeat runs, not every such curve was filed as active; the % refers to the signal ratio). In outline:
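HEK293 cells stably carrying an ER-alpha-UAS-bla beta-lactamase reporter were pre-cultured overnight in 2% charcoal-stripped FBS medium. Test compounds in DMSO were added together with 17beta-estradiol for 18 hr at 37C. Read-out was fluorescence after 2 hr with LiveBLAzer B/G FRET substrate at room temperature.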

Assay [5] can be described thus: qHTS assay to identify small molecule antagonists of the estrogen receptor alpha (ER-alpha) signaling pathway - cell viability counter screen (AID 743074; calls by dose curve; also: nearly all actives have a fitted effect of over 45% in size).
For assay [6], the target named is Estrogen receptor (Homo sapiens) (UniProt P03372). As to the kind of experiment: qHTS assay to identify small molecule agonists of the estrogen receptor alpha (ER-alpha) signaling pathway (AID 743075; calls by dose curve).
Sequence of Estrogen receptor (Homo sapiens) (P03372 whole entry, looked up): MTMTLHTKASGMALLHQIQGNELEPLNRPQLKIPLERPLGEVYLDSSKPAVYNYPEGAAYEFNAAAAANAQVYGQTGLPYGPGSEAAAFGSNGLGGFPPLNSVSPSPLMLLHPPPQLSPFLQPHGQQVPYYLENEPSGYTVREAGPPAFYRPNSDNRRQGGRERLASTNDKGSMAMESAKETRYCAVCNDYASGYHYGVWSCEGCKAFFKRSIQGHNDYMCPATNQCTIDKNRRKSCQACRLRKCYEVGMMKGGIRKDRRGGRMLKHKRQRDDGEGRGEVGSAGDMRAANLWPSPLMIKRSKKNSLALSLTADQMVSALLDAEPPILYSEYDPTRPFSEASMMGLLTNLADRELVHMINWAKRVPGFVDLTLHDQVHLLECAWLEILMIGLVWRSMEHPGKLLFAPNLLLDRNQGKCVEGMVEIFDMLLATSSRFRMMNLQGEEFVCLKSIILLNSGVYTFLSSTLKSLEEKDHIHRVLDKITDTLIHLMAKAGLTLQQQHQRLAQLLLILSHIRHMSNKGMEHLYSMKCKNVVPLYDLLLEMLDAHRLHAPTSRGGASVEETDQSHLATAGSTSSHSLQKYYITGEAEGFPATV
For assay [7] the target is unchanged. As to the kind of experiment: qHTS assay to identify small molecule agonists of the estrogen receptor alpha (ER-alpha) signaling pathway using the BG1 cell line (AID 743079). Also: nearly all actives have a fitted effect of over 20% in size. Also: potency is read from the fitted curve at half-maximal effect.
A short description of assay [8]: qHTS assay to identify small molecule antagonists of the estrogen receptor alpha (ER-alpha) signaling pathway using the BG1 cell line (AID 743080; calls by dose curve;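 also: BG1 cells stimulated with 17beta-estradiol alongside compound; series mostly up to about 70 µM; nearly all actives have a fitted effect of over 25% in size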). The gist of the method:
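BG1Luc4E2, endogenous ER-alpha, 4xERE-luc; 5 d charcoal-stripped FBS, phenol red free; 24 h plating; cpd + 17beta-estradiol 21.5 h, 37 C/5% CO2; CellTiter-Fluor viability 30 min, then ONE-Glo luciferase 30 min RT.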

Assay [9] can be described thus: qHTS assay to identify small molecule antagonists of the estrogen receptor alpha (ER-alpha) signaling pathway using the BG1 cell line - cell viability counter screen (AID 743081).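 Also: compound given together with 17beta-estradiol as the ER stimulus; series mostly up to about 70 µM; nearly all actives have a fitted effect of over 45% in size.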
A further assay has as its target Aromatase (Homo sapiens) (UniProt P11511). Put plainly: qHTS assay to identify aromatase inhibitors (AID 743083). Also: series mostly up to about 70 µM; nearly all actives have a fitted effect of over 55% in size.

Several values for one entry are separate records, joined by “and”; a condition that tells them apart may be missing. Equal values may be shown once. Results filed as inconclusive are left out. The source holds several records for some structures; these can differ, active in one and inactive in another. Activity calls are given as the source filed them. Unless noted, calls follow the shape of the dose curve; as a rule, active = well fitted curve in the direction sought with a large enough effect in the repeat runs; inconclusive = weak or mixed curves; inactive = no such curve, though single readings can be large; an effect the other way counts as inactive or inconclusive.

Sequence of Aromatase (Homo sapiens) (P11511 whole entry, looked up): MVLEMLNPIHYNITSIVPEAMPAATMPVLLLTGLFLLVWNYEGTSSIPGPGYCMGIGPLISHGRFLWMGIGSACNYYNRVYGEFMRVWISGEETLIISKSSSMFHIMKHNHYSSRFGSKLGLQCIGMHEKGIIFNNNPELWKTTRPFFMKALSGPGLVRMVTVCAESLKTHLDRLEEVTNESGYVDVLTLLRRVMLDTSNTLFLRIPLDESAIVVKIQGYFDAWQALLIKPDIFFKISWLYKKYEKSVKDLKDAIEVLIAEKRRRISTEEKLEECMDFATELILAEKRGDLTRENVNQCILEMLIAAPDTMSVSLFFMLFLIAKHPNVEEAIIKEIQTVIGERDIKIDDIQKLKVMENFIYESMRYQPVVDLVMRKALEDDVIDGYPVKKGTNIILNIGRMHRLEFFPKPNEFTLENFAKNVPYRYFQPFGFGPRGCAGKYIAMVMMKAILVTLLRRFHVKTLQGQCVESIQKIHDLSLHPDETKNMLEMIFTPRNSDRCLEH

On to `C=Cc1ccccc1`, for which the Potency result in [1], in assay [2], in assay [4], in assay [5], in [7] and in [9] was “inactive” each time. Further, the Potency result with Aromatase (Homo sapiens) is “inactive”. In addition, the call in assay [3], in assay [6] and in assay [8] was inactive.

On to `O=Cc1ccc(F)c(Br)c1`, for which the Potency entry in [1], in assay [2], in [4], in assay [5], in [7] and in assay [9] was “inactive” in each case. The Potency result in the assay with Aromatase (Homo sapiens) is “inactive”. For the same molecule, the molecule was called inactive in assay [3], in assay [6] and in assay [8].

As to `CN1CCN(c2c(F)cc3c(=O)c(C(=O)O)cn4c3c2SCC4)CC1`, the Potency result in assay [1], in [2], in assay [4], in assay [5], in assay [7] and in assay [9] was “inactive” in each case. Moreover, the Potency result with Aromatase (Homo sapiens) was “inactive”. The outcome in assay [3], in [6] and in [8] was inactive.

`Cc1ccc(C)c(N)c1`: the Potency entry (in assay [1]; in assay [2]; in assay [4]; in assay [5]; in [9]; with Aromatase (Homo sapiens)) was “inactive” in each case. Further, the molecule was called inactive in assay [3], in [6] and in [8]. For the same molecule, the Potency in [7] is 77 µM (active).

Turning to `CCc1cc(Cl)c(OC)c(C(=O)NC[C@@H]2CCCN2CC)c1O`, the Potency is 23.7 µM (active) and 7.5 µM (active) in assay [1]; 23.7 µM (active) and 11.4 µM (active) and 11.9 µM (active) in [2]; 10.6 µM (active) and inactive in assay [7]. The call in [3], in assay [6] and in [8] was inactive. Also, the Potency entry (in assay [4]; in assay [5]; in [9]; with Aromatase (Homo sapiens)) was “inactive” in each case.

For `NCCCN1CCN(CCCN)CC1`, the Potency entry in assay [1], in assay [2], in assay [4], in [5], in [7] and in assay [9] was “inactive” throughout. Besides, the Potency result with Aromatase (Homo sapiens) is “inactive”. For the same molecule, the call in [3], in assay [6] and in assay [8] was inactive.

On to `O=C1CCCc2ccccc21`, for which the Potency result in assay [1], in [2], in [4], in assay [5], in assay [7] and in assay [9] was “inactive” each time. The Potency result in the assay with Aromatase (Homo sapiens) is “inactive”. In addition, the call in [3], in assay [6] and in [8] was inactive.

Consider `Nc1cccc(S(=O)(=O)O)c1`, for which the Potency result in assay [1], in assay [2], in assay [4], in assay [5], in assay [7] and in [9] was “inactive” in each case. Moreover, the Potency entry in the assay with Aromatase (Homo sapiens) is “inactive”. The outcome in assay [3], in assay [6] and in assay [8] was inactive.

Take `CC(C)C(=O)OC/C=C/c1ccccc1`: the Potency entry in assay [1], in assay [2], in assay [4], in [5], in assay [7] and in [9] was “inactive” throughout. In addition, the Potency entry with Aromatase (Homo sapiens) was “inactive”. Besides, the molecule was called inactive in assay [3], in assay [6] and in assay [8].

In the case of `N#Cc1ccc(C(c2ccc(C#N)cc2)n2cncn2)cc1`, the Potency entry in assay [1], in assay [2], in assay [4], in [5], in [7] and in [9] was “inactive” in each case. For the same molecule, the call in assay [3], in [6] and in assay [8] was inactive.

On to `COC(=O)c1ccc2cc(C(=O)OC)ccc2c1`, for which the Potency entry in assay [1], in [2], in assay [4], in assay [5], in assay [7] and in assay [9] was “inactive” each time. Further, in the assay with Aromatase (Homo sapiens), the Potency entry was “inactive”. The call in [3], in assay [6] and in assay [8] was inactive.

With `CCOC(=O)[C@H](CCc1ccccc1)N[C@@H](C)C(=O)N1Cc2cc(OC)c(OC)cc2C[C@H]1C(=O)O`, the Potency result in assay [1], in assay [2], in assay [4], in assay [5], in [7] and in assay [9] was “inactive” in each case. Further, the Potency entry in the assay with Aromatase (Homo sapiens) was “inactive”. Further, the molecule was called inactive in [3], in [6] and in assay [8].

For the molecule `CC(=O)OC1C2(C)CCC(C2)C1(C)C` (stereo not given), the Potency entry in assay [1], in [2], in assay [4], in assay [5], in assay [7] and in assay [9] was “inactive” each time. Further, the Potency result with Aromatase (Homo sapiens) is “inactive”. In addition, the molecule was called inactive in assay [3], in [6] and in assay [8].

For `CCOc1ccccc1N`, the Potency result in assay [1], in assay [2], in [4], in assay [5], in [7] and in assay [9] was “inactive” in each case. The Potency result in the assay with Aromatase (Homo sapiens) is “inactive”. For the same molecule, the result in assay [3], in assay [6] and in assay [8] was inactive.

Regarding `C[C@]12C(=O)OC(=O)[C@H]1[C@H]1C=C[C@@H]2C1`, the Potency entry (in assay [1]; in assay [2]; in [4]; in [5]; in assay [9]; in the assay with Aromatase (Homo sapiens)) was “inactive” throughout. The call in [3], in [6] and in [8] was inactive.

As to `COc1cc(C)ccc1C(C)C`, the Potency entry (in assay [1]; in assay [2]; in assay [4]; in [5]; in assay [7]; with Aromatase (Homo sapiens)) was “inactive” in each case. In addition, the molecule was classed as inactive in assay [3], in [6] and in assay [8].

For the molecule `CC(C)OC(C)C`, the Potency result in assay [1], in assay [2], in assay [4], in assay [5], in [7] and in assay [9] was “inactive” in each case. In addition, in the assay with Aromatase (Homo sapiens), the Potency result was “inactive”. Further, the call in assay [3], in [6] and in [8] was inactive.

As to `CC1=C(CC(=O)O)c2cc(F)ccc2/C1=C\c1ccc(S(C)(=O)=O)cc1`, the Potency result in assay [1], in [2], in assay [4], in [5], in assay [7] and in assay [9] was “inactive” in each case. In addition, the Potency result with Aromatase (Homo sapiens) is “inactive”. The result in assay [3], in [6] and in assay [8] was inactive.

With `C=C(C)C(=O)OCCOP(=O)(O)O`, the Potency entry (in assay [1]; in assay [2]; in assay [4]; in assay [5]; in [9]; with Aromatase (Homo sapiens)) was “inactive” each time. Besides, the outcome in assay [3], in assay [6] and in assay [8] was inactive.

As for `CC1(O)CSC(C)(O)CS1` (stereo not given), the Potency entry in assay [1], in assay [2], in assay [4], in assay [5], in assay [7] and in [9] was “inactive” throughout. Moreover, in the assay with Aromatase (Homo sapiens), the Potency result is “inactive”. Further, the molecule was classed as inactive in assay [3], in assay [6] and in assay [8].

Turning to `CCOc1ccc(NC(N)=O)cc1`, the Potency result (in [1]; in [2]; in [4]; in [5]; in assay [9]; with Aromatase (Homo sapiens)) was “inactive” throughout. Besides, the molecule was classed as inactive in assay [3], in assay [6] and in [8].

Turning to `CCC/C=C/CO`, the Potency entry in [1], in assay [2], in assay [5], in [7] and in assay [9] was “inactive” throughout. Further, the outcome in [3], in assay [6] and in [8] was inactive.

Consider `CC1(C)O[C@@H]2C[C@H]3[C@@H]4CCC5=CC(=O)CC[C@]5(C)[C@@]4(F)[C@@H](O)C[C@]3(C)[C@]2(C(=O)CCl)O1`, for which the Potency result in assay [1], in assay [2], in assay [4], in [5], in [7] and in [9] was “inactive” in each case. Besides, the Potency entry with Aromatase (Homo sapiens) is “inactive”. Besides, the call in assay [3] was inactive.

With `OCCN(CCO)CCN(CCO)CCO`, the Potency result (in assay [1]; in assay [2]; in [4]; in assay [5]; in [9]; with Aromatase (Homo sapiens)) was “inactive” in each case. Further, the molecule was classed as inactive in assay [3], in assay [6] and in [8].
